High-throughput results: PubChem, National Center for Advancing Translational Sciences (NCATS)
Hits are enriched below; roughly 6.5% of the tested compounds scored in any of these assays.
TGFb SMAD3 inh = qHTS for Inhibitors of TGF-b; HepG2 CAGA-GFP TGF-b/SMAD3 reporter, GFP fluorescence, 18 h; TGF-beta stimulated, 500 pg/mL final; Potency, µM (doses to about 46.1 µM), without a hit: at the highest dose activity, negative = inhibition, actives largely listed as inhibitors; actives 1.2% (n = 410,000); AID 588855, 2011; note: potency is the fitted concentration of half-maximal effect; % is set by controls: 0 for no effect and ±100 for the full control effect; nearly all actives have a fitted effect of over 65% in size
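First, reporter cells (HEPG2 CAGA-GFP) rested 2 h at 37 degrees C. Next, compounds were pinned in and TGF-beta added to 500 pg/mL final. After 18 h, GFP was imaged per cell and summed per well.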
IL1B secr inh = qHTS for Inhibitors of Inflammasome Signaling: IL-1-beta AlphaLISA Primary Screen; actives 4.7% (n = 360,000); THP-1 LPS/ATP IL-1B secretion, AlphaLISA, 16 h; active compounds read low; activity change, % at 57.5 µM; AID 743279, 2014; in the data active = activity change below about -50%; inconclusive = mostly about -30% to -49%; note: % is set by controls: 0 for no effect and ±100 for the full control effect
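Secreted IL-1B measured by AlphaLISA bead assay after 16 h compound exposure of THP-1 cells; compounds (final up to 57.5 uM) added 1 h before LPS (250 ng/mL) and ATP (1.25 mM) stimulation; lower signal means less secretion.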
HepG2 viability = qHTS for Inhibitors of TGF-b: Cytotox Counterscreen. actives 0.76% (n = 410,000). Potency, µM (doses to about 46.1 µM), for the others: top-dose activity change, negative = cytotoxicity, most hits filed as cytotoxic. HepG2 CAGA-GFP viability, ATP luminescence, 18 h; note: potency is the fitted concentration of half-maximal effect
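CellTiter-Glo luminescence gave cytotoxicity after 18 hours at 37 degrees C. The cells were HepG2 CAGA-GFP in 1% FBS DMEM, stimulated with 500 pg/mL TGF-beta after compound addition. %Activity was normalised to no-cell wells (complete cell-killing) and DMSO (no toxicity), and curves were fitted and classified.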
HT1080 IDH1KD tx = qHTS for induction of synthetic lethality in tumor cells producing 2HG: qHTS for the HT-1080-IDH1KD cell line | HT-1080 IDH1 knockdown viability, ATP luminescence, 48 h | Potency, µM (titrated, usually from 46.1 µM), for inactives: at the top dose activity, negative = toxicity, most hits filed as cytotoxic | actives 2% (n = 360,000) | AID 686971, 2013;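 note: potency is the fitted concentration of half-maximal effect; 0% = DMSO wells and -100% = cell-free medium wells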
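After a 2 h attachment period, IDH1KD HT-1080 cells took pin-transferred compound for 48 h at 37 °C; ATP-based luminescence after 10 min room-temperature reagent incubation reported viability.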
HT1080NT lethal = qHTS for induction of synthetic lethality in tumor cells producing 2HG: qHTS for the HT-1080-NT fibrosarcoma cell line. HT-1080-NT fibrosarcoma viability, CellTiter-Glo ATP luminescence, 48 h. Potency, µM (series often up to 46.1 µM), without a hit: at the highest dose activity, negative = less viability, actives largely listed as cytotoxic. actives 1.6% (n = 360,000). AID 686970, 2013;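 note: NT is the 2HG producing partner of a matched IDH1 knockdown line; potency is the fitted concentration of half-maximal effect; 0% = DMSO-treated cells and -100% = media-only wells without cells; nearly all actives have a fitted effect of over 55% in size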
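750 cells/well, RPMI + 5% FBS; 2 h settle, compound pin-transfer, 48 h at 37 degrees C. CellTiter-Glo 10 min RT, luminescence. Normalized to DMSO and media-only wells.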
Giardia killer = Small Molecules that selectively kill Giardia lamblia: qHTS | actives 0.15% (n = 340,000) | Giardia lamblia trophozoite viability | activity change, % at 7.66 µM, hits read low; in the data active = activity change below about -80%; inconclusive = between about -30% and that limit;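 note: parasites exposed to compound for two days anaerobically before the ATP read; % is set by controls: 0 for no effect and ±100 for the full control effect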
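Luminescence from cellular ATP indicates surviving trophozoites (100 cells/well) following 48 hrs anaerobic compound treatment at 37 deg C; signal develops 15-30 min at room temperature.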
Active calls of the source: *; [ ] = dose if it differs, or a comment. Unless noted, calls come from the whole dose curve; as a rule, active = well fitted curve in the direction sought with a large enough effect; inconclusive = small, poorly fitted or top-dose-only effect, or another doubt; inactive = no such curve, though single readings can be large; an effect the other way counts as inactive or inconclusive.

Cc1cc(NC(=O)c2ccc(Br)o2)ccc1NC(=O)c1ccco1 was read as TGFb SMAD3 inh 15%, HepG2 viability 10µM*, HT1080 IDH1KD tx inconclusive, HT1080NT lethal inconclusive and Giardia killer -1.
`COc1ccc(N(C)S(=O)(=O)c2cccc(C(=O)NC3CCCCCC3)c2)cc1` gave TGFb SMAD3 inh -2%, IL1B secr inh -55*, HepG2 viability -38%, HT1080 IDH1KD tx inconclusive, HT1080NT lethal -14% and Giardia killer 1.
`O=C1C2CC=CCC2C(=O)N1Cc1ccccc1` (stereo not drawn) gave TGFb SMAD3 inh 1%, IL1B secr inh 21, HepG2 viability -18%, HT1080 IDH1KD tx 2%[9.24 µM], HT1080NT lethal -4% and Giardia killer 4.
`Cc1ccc(N=Nc2ccc(O)c3ncccc23)cc1` gave TGFb SMAD3 inh inconclusive, IL1B secr inh 2, HepG2 viability 8%, HT1080 IDH1KD tx 1.6µM*, HT1080NT lethal inconclusive and Giardia killer -4.
Screening CC1CC=CC2C1C(=O)N(Cc1ccccc1)C2c1ccc2ccccc2c1 (stereo not drawn) returned TGFb SMAD3 inh 11µM*, HepG2 viability -75% and Giardia killer 2.
COc1cccc(C(=O)NCCS(=O)(=O)NCCc2ccc(OC)c(OC)c2)c1 was read as TGFb SMAD3 inh 0%, IL1B secr inh 12, HepG2 viability 31%, HT1080 IDH1KD tx 8%, HT1080NT lethal 6% and Giardia killer 15.
CC(C)(C)c1ccc(C(=O)Nc2cccc([N+](=O)[O-])c2)cc1 was read as TGFb SMAD3 inh inconclusive, IL1B secr inh -98*, HepG2 viability -38%, HT1080 IDH1KD tx -7%, HT1080NT lethal -17% and Giardia killer -19.
CCn1c(CNC(=O)c2ccc3c(c2)OCO3)nnc1SCC(=O)Nc1ccccc1F was read as TGFb SMAD3 inh 9%, IL1B secr inh -2, HepG2 viability 2%, HT1080 IDH1KD tx 7%, HT1080NT lethal 0% and Giardia killer -9.
For OC(CCN1CCOCC1)c1ccccc1 (stereo not drawn) the results were TGFb SMAD3 inh 3%, IL1B secr inh 0, HepG2 viability 8%, HT1080 IDH1KD tx 1%, HT1080NT lethal 10% and Giardia killer 8.
COc1ccc(C(=O)CN2C3=NCCCN3c3ccccc32)cc1OC was read as TGFb SMAD3 inh -4%, IL1B secr inh -9, HepG2 viability -13%, HT1080 IDH1KD tx -11%, HT1080NT lethal -12% and Giardia killer -6.
C#CCOCCOCCOCCNc1nc(N2CCN(C(=O)CCCCCCCCCCNC(=O)[C@H](CCCCN)n3cc(CCO)nn3)CC2)nc(N2CCN(C(=O)CCCCCCCCCCNC(=O)[C@H](CCCCN)n3cc(CCO)nn3)CC2)n1 was read as TGFb SMAD3 inh inconclusive, IL1B secr inh -55*, HepG2 viability -24%, HT1080 IDH1KD tx -2%, HT1080NT lethal -6% and Giardia killer -20.
O=C(Nc1ncc2c(n1)-c1ccccc1CC2)c1ccccc1 was read as TGFb SMAD3 inh 3%, IL1B secr inh -15, HepG2 viability -1%, HT1080 IDH1KD tx 13%, HT1080NT lethal 6% and Giardia killer -1.
Screening COC(=O)c1ccc(/C(O)=C(\C#N)c2nc3ccccc3s2)cc1 returned TGFb SMAD3 inh -6%, IL1B secr inh -77*, HepG2 viability -38%, HT1080 IDH1KD tx -16%, HT1080NT lethal -1% and Giardia killer -10.
Screening COc1cc(-c2nc(-c3ccc(NC(=O)c4ccc5c(c4)OCO5)cc3)no2)cc(OC)c1OC returned TGFb SMAD3 inh inconclusive, IL1B secr inh inconclusive, HepG2 viability -57%, HT1080 IDH1KD tx 5.2µM*, HT1080NT lethal 4.6µM* and Giardia killer -2.
